Experimental data as given in PubChem BioAssay (NCI).
About 83,000 compounds went through this panel and 20% of them were active in at least one assay; those are over-represented in the sample as a whole.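 Percent growth is the endpoint: 0 to 100 indicates growth inhibition (40 means 60% inhibition), 0 means no net growth, and negative values indicate cell death.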 Activity calls are given as the source filed them. Rule for the calls: active = growth percent below 10; inactive = the rest.

Assays:
Test in all cases: NCI-60 one-dose screen, 48 h (100 = growth as untreated, 0 = no growth, -100 = all killed)
Conditions in all cases: 10 µM unless noted
BT-549 breast = test system: BT-549 breast
MDA-MB-435 melanoma = test system: MDA-MB-435 melanoma
SW-620 colon = test system: SW-620 colon
MCF7 breast = test system: MCF7 breast
HCT-116 colon = test system: HCT-116 colon
HCC-2998 colon = test system: HCC-2998 colon
KM12 colon = test system: KM12 colon

Measured: growth

CC(=O)Oc1ccccc1C(=O)Nc1ccc(C(=O)/C=C/c2ccncc2)cc1
inactive: BT-549 breast 57.1% | MDA-MB-435 melanoma 18.2% | HCC-2998 colon 13.3%
active: SW-620 colon 0.322% | MCF7 breast 2.69% | HCT-116 colon -72.5% | KM12 colon -31.9%

COC(=O)C1CCCN(S(=O)(=O)/N=C2\NC(=O)NC2=C(Cl)Cl)C1 (stereo unspecified)
inactive: BT-549 breast 118% | MDA-MB-435 melanoma 111% | SW-620 colon 85.8% | MCF7 breast 20.4% | HCT-116 colon 97.8% | HCC-2998 colon 111%

O=C(CCCN1C(=O)/C(=C/c2ccccc2F)SC1=S)N1CCOCC1
inactive: BT-549 breast 114% | MDA-MB-435 melanoma 82.7% | SW-620 colon 95.2% | MCF7 breast 56.9% | HCT-116 colon 88.7% | HCC-2998 colon 119%

Nc1cc(-c2c[nH]c3ccc(F)cc23)nc2cc(-c3c[nH]c4ccc(F)cc34)nn12
active: SW-620 colon 4.64%
inactive: BT-549 breast 103% | MDA-MB-435 melanoma 64.2% | MCF7 breast 37% | HCT-116 colon 31.9%

CCOC(=O)c1csc(NC(=O)CSc2nc3sc4c(c3c(=O)n2-c2ccc(Cl)cc2)CCCC4)n1
inactive: BT-549 breast 99% | MDA-MB-435 melanoma 93.6% | SW-620 colon 103% | MCF7 breast 84.3% | HCT-116 colon 105% | HCC-2998 colon 121%

COc1cc(/C=C/C(=O)c2cc(OC)c(OC)c(OC)c2)ccc1OCc1ccc(F)cc1
active: BT-549 breast 8.09% | HCT-116 colon 5.57%
inactive: MDA-MB-435 melanoma 52.9% | SW-620 colon 16.9% | MCF7 breast 10.8% | HCC-2998 colon 40.2%

COc1cc(-c2nc3ccc(-c4nnc(SCC(=O)Nc5ccc(C(=O)/C=C/c6ccc(Cl)cc6)cc5)o4)cc3[nH]2)cc(OC)c1OC
inactive: BT-549 breast 84.4% | MDA-MB-435 melanoma 99% | SW-620 colon 100% | MCF7 breast 59.1% | HCT-116 colon 81.5% | HCC-2998 colon 120%

Cn1cc(-c2cc(N)n3nc(-c4cn(C)c5ccc(Br)cc45)cc3n2)c2cc(Br)ccc21
inactive: BT-549 breast 105% | MDA-MB-435 melanoma 30.8% | HCT-116 colon 57% | HCC-2998 colon 82.5%
active: SW-620 colon 1.21% | MCF7 breast 1.35%

CNC(=O)c1cc(-c2ccc(NC(=O)Nc3ccc(N4CCN(C)CC4)c(C(F)(F)F)c3)cc2)nc2cccnc12
active: BT-549 breast -81.4% | MDA-MB-435 melanoma -93% | SW-620 colon -81.2% | MCF7 breast -100% | HCT-116 colon -98.4%

CCN1C(=S)N(CC)C2C1NN=C1SC(c3ccccc3)=CC(=O)N12 (stereo unspecified)
inactive: BT-549 breast 106% | MDA-MB-435 melanoma 59% | SW-620 colon 111% | MCF7 breast 95.4% | HCT-116 colon 104% | HCC-2998 colon 111%

Nc1c(C(=O)c2ccc(Br)cc2)oc2nc(-c3cnccn3)cc(-c3cccs3)c12
inactive: BT-549 breast 103% | MDA-MB-435 melanoma 102% | SW-620 colon 98.8% | MCF7 breast 77.6% | HCT-116 colon 96.8% | HCC-2998 colon 113%

CC(C)(C)OC(=O)N1C(=O)c2c(c3c4ccccc4[nH]c3c3ccc4ccccc4c23)C1=O
inactive: BT-549 breast 61.7% | MDA-MB-435 melanoma 40.3% | SW-620 colon 57.2% | MCF7 breast 34.5% | HCT-116 colon 58.8% | HCC-2998 colon 82.6%

N[C@@H](Cc1cn(-c2ccnc3ccccc23)nn1)C(=O)O
inactive: BT-549 breast 118% | MDA-MB-435 melanoma 106% | SW-620 colon 104% | MCF7 breast 101% | HCT-116 colon 104%

O=c1/c(=C\c2ccc(-c3ccccc3)o2)sc2nc(-c3ccccc3)nn12
inactive: BT-549 breast 119% | MDA-MB-435 melanoma 101% | SW-620 colon 104% | MCF7 breast 99.1% | HCT-116 colon 103% | HCC-2998 colon 113%

CCCC(=O)NC(c1cccc(N(C)C)c1)c1cc(C)c2cccnc2c1O (stereo unspecified)
inactive: BT-549 breast 78.4% | MDA-MB-435 melanoma 77.6% | SW-620 colon 50% | MCF7 breast 35.3% | HCT-116 colon 22.7% | HCC-2998 colon 57.9%

CN1CCN(Cc2ccc(NC(=O)c3cncc(C#Cc4cnc5ccc(N6CCSCC6)nn45)c3)cc2C(F)(F)F)CC1
active: MDA-MB-435 melanoma -73.4% | SW-620 colon -3.56% | MCF7 breast -59.7% | HCT-116 colon -51.8% | HCC-2998 colon -51.2%
inactive: BT-549 breast 40.5%

COc1cccc(N2CCN(c3ncnc4c3[nH]c3ccc(F)cc34)C[C@@H]2C)c1
inactive: HCC-2998 colon 16.7%
active: BT-549 breast -97% | MDA-MB-435 melanoma -75.4% | SW-620 colon -3.32% | MCF7 breast 0.969% | HCT-116 colon -35.9%

COc1cc(-c2ccc3ncnc(NC(C)c4ccccc4)c3c2)cnc1OC (stereo unspecified)
inactive: BT-549 breast 32.6% | MDA-MB-435 melanoma 69.6% | SW-620 colon 69.2% | MCF7 breast 23.7% | HCT-116 colon 76.8% | HCC-2998 colon 69.8%

O=C(CSc1nc2sc3c(c2c(=O)n1-c1ccc(Cl)cc1)CCCC3)N/N=C/c1ccc(F)cc1
inactive: BT-549 breast 116% | MDA-MB-435 melanoma 86.9% | SW-620 colon 61.9% | MCF7 breast 74.7% | HCT-116 colon 99.7%

NS(=O)(=O)c1cccc(Nc2nc(SCC(=O)c3ccc([N+](=O)[O-])cc3)nc3ccccc23)c1
inactive: MDA-MB-435 melanoma 51.3% | SW-620 colon 69.2% | MCF7 breast 11.7% | HCT-116 colon 36.8% | HCC-2998 colon 54.3%
active: BT-549 breast -4.45%

CC(=O)c1ccc(Nc2nc(SC(C)C)nc(-c3ccccc3)c2C#N)cc1
inactive: BT-549 breast 118% | MDA-MB-435 melanoma 102% | SW-620 colon 98.6% | MCF7 breast 90.6% | HCT-116 colon 97.5% | HCC-2998 colon 123%

O=C1c2c(c3c4cc(Br)ccc4[nH]c3c3ccc4ccccc4c23)C(=O)N1CCO
inactive: BT-549 breast 105% | MDA-MB-435 melanoma 94.8% | SW-620 colon 75.9% | MCF7 breast 34.3% | HCT-116 colon 84.2%

Cc1cccc2sc(/N=C(\N)C(Br)Br)nc12
active: SW-620 colon -40.2% | MCF7 breast -13.3% | HCT-116 colon -29.1% | HCC-2998 colon 4.99%
inactive: BT-549 breast 30.2% | MDA-MB-435 melanoma 12.3%

Cc1cccc(/C=C/c2nn3c(-c4ccco4)nnc3s2)c1
inactive: BT-549 breast 90.8% | MDA-MB-435 melanoma 95.8% | SW-620 colon 101% | MCF7 breast 78.5% | HCT-116 colon 106% | HCC-2998 colon 95%

Cc1cc(=O)oc2cc(OCCCOc3ccc(/C=C/C(=O)Nc4ccc(Cl)cc4)cc3)ccc12
inactive: BT-549 breast 64.4% | MDA-MB-435 melanoma 61.1% | SW-620 colon 27.2% | MCF7 breast 35.1% | HCT-116 colon 64.8% | HCC-2998 colon 69.6%

O=C1C2=C(C(=O)c3c(O)cccc31)C(c1ccco1)c1sc(=O)[nH]c1S2 (stereo unspecified)
active: BT-549 breast -96.8% | MDA-MB-435 melanoma -45.3% | MCF7 breast -14.2% | HCT-116 colon -2.88% | HCC-2998 colon 4.16%
inactive: SW-620 colon 13%

COc1cccc(-c2nn(-c3ccccc3)cc2-c2ccnc(N3CCN(C(=O)Nc4ccc(F)cc4)CC3)c2)c1
inactive: BT-549 breast 45.8% | MDA-MB-435 melanoma 49.9% | SW-620 colon 74.1% | MCF7 breast 57.7% | HCT-116 colon 54.9% | HCC-2998 colon 95.4%

CCOC(=O)c1c(Nc2ccccc2)nn2c(-c3ccco3)c(C#N)cnc12
inactive: BT-549 breast 83.1% | MDA-MB-435 melanoma 93% | SW-620 colon 94.7% | MCF7 breast 83.2% | HCT-116 colon 92.5% | HCC-2998 colon 112%

CCOC(=O)c1c(Nc2ccccc2)nn2c(N)c(C#N)c(-c3ccc(F)cc3)nc12
inactive: BT-549 breast 98.7% | MDA-MB-435 melanoma 81.2% | SW-620 colon 86.5% | MCF7 breast 67.6% | HCT-116 colon 87.4% | HCC-2998 colon 110%

c1ccc(CNc2ncnc3ccc(-c4cnc5[nH]ncc5c4)cc23)cc1
inactive: BT-549 breast 62.2% | MDA-MB-435 melanoma 86.9% | SW-620 colon 72.9% | MCF7 breast 30.3% | HCT-116 colon 80.1% | HCC-2998 colon 83.6%

C=CCSc1ccc2c(c1)C(N1CCNCC1)=Nc1ccccc1O2
inactive: BT-549 breast 106% [8.25 µM] | MDA-MB-435 melanoma 68% [8.25 µM] | SW-620 colon 73.4% [8.25 µM] | MCF7 breast 59.2% [8.25 µM] | HCT-116 colon 55.1% [8.25 µM]
active: HCC-2998 colon -14.8% [8.25 µM]

CN1C(=O)N(c2ccccc2)C2N=C(N/N=C/c3ccccc3)SC21 (stereo unspecified)
active: MDA-MB-435 melanoma -24.9%
inactive: BT-549 breast 52.4% | SW-620 colon 15.2% | MCF7 breast 24% | HCT-116 colon 22.5% | HCC-2998 colon 51.5%

O=C1c2c(c3c4cccnc4[nH]c3c3ccc4ccccc4c23)C(=O)N1CCO
inactive: BT-549 breast 86.8% | MDA-MB-435 melanoma 85.1% | SW-620 colon 57.6% | MCF7 breast 30.2% | HCT-116 colon 60.2% | HCC-2998 colon 101%

CO/N=C1\CCc2c(sc(NC(=O)c3cccc(C(F)(F)F)c3)c2C(N)=O)C1
inactive: BT-549 breast 49.4% | MDA-MB-435 melanoma 49.1% | SW-620 colon 43.4% | MCF7 breast 45.9%
active: HCT-116 colon 5%

Cc1c(NC(=O)CSc2nc3sc4c(c3c(=O)n2-c2ccc(Cl)cc2)CCCC4)c(=O)n(-c2ccccc2)n1C
inactive: BT-549 breast 93.2% | MDA-MB-435 melanoma 88.3% | SW-620 colon 90.6% | MCF7 breast 77.3% | HCT-116 colon 107% | HCC-2998 colon 110%

CS(=O)(=O)c1ccc(-c2nc3ccccn3c2C=Nc2ccc(Cl)cc2)cc1
inactive: BT-549 breast 74.3% | MDA-MB-435 melanoma 56.7% | SW-620 colon 63% | MCF7 breast 87.7% | HCT-116 colon 52.1% | HCC-2998 colon 95.8%

CCOc1ccc2nc(NC(=O)c3ccc(C(F)(F)F)cc3)sc2c1
inactive: BT-549 breast 98.5% | MDA-MB-435 melanoma 96.6% | SW-620 colon 103% | MCF7 breast 98.6% | HCT-116 colon 102%

Clc1ccc2oc3c(NCCCN4CCOCC4)c4ccccc4nc3c2c1
active: MCF7 breast 7.12%
inactive: BT-549 breast 67.8% | MDA-MB-435 melanoma 22% | SW-620 colon 15% | HCT-116 colon 14.8% | HCC-2998 colon 28.9%

Clc1ccc2c(NCCCN3CCOCC3)c3oc4ccccc4c3nc2c1
inactive: BT-549 breast 104% | MDA-MB-435 melanoma 36% | SW-620 colon 21.8% | MCF7 breast 16.6% | HCT-116 colon 20.1% | HCC-2998 colon 50.4% | KM12 colon 32%

Clc1ccc2c(NCCCn3ccnc3)c3oc4ccc(Cl)cc4c3nc2c1
inactive: BT-549 breast 88.1% | MDA-MB-435 melanoma 86.2% | SW-620 colon 57% | MCF7 breast 53.8% | HCT-116 colon 81% | HCC-2998 colon 79% | KM12 colon 87.6%
